Consider 28 compounds from PubChem BioAssay (NCI).

The panel holds about 83,000 compounds, 20% with a hit somewhere; the sample as a whole holds those more often.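 Each cell line was grown in a 96-well plate and treated with one concentration of compound for 48 hours. Values below 10 were considered active.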 Values without a mark were called inactive. Calls of active or inactive are those of the source.

Common to all, as to assay: NCI-60 one-dose screen, 48 h (100 = growth as untreated, 0 = no growth, -100 = all killed)
Holding throughout (conditions): 10 µM

For assay [1], the system named is DU-145 prostate.
Assay [2] relates to K-562 leukemia.
Assay [3] deals with MALME-3M melanoma.
Assay [4] deals with MDA-MB-231 breast.
Assay [5] concerns SF-268 CNS.
Assay [6] concerns SF-295 CNS.
The test system of assay [7] is SF-539 CNS.
Assay [8] deals with UACC-257 melanoma.
For assay [9], the system named is M14 melanoma.

Regarding `O=C(CSc1nnc(-c2c[nH]c3ccccc23)n1-c1ccccc1)c1ccc(Cl)cc1`, the growth is 88.4% in [1]; 69% in assay [2]; 64% in assay [3]; 51.7% in [4]; 69.4% in [5]; 55% in assay [6]. For the same compound, the growth in assay [7] is 49.5%; in assay [8] it was 72.3%; in [9] it was 80.6%.

For the compound `CC1(c2ccccc2)NC(=O)N(CC(=O)Nc2ccc(C(=O)/C=C/c3ccccc3)cc2)C1=O` (configuration not stated), the growth in assay [1] was 62.1%; in assay [2], 22.4%; in assay [3], 77.6%; in assay [4], 67.7%; in assay [5], 52.2%; in assay [6], 50.9%. In addition, the growth in assay [7] is 43.3%; in assay [8], 63.5%; in assay [9], 48.2%.

Take `O=C(/C=C/Nc1ccc(F)cc1F)c1ccc2c(c1)Nc1ccccc1S2`: the growth was 89.4% in assay [1]; 28.6% in assay [2]; 66.1% in [3]; 77.5% in [4]; 82.2% in assay [5]; 65.3% in assay [6]. Further, the growth is 62.4% in assay [7], 88.2% in assay [8] and 66.4% in [9].

Turning to `COc1cc2c3c(n(CCCn4ccnc4)c(=O)c2cc1OC)-c1nc2c(cc1C3=O)OCO2`, the growth in assay [1] was 13.4%; in assay [2], 28.4%; in assay [3], 59.9%; in assay [4], 84.1%; in assay [5], 42.4%; in [6] it was -7.74% (active). The growth is -10.1% (active) in [7], 66% in [8] and 19.9% in assay [9].

Regarding `CN(C)c1nc(NCCNS(=O)(=O)c2ccc(C(=O)/C=C/c3ccccc3)cc2)nc(Nc2ccc(F)cc2)n1`, the growth in assay [1] was 26.3%; in assay [2] it was 10.8%; in assay [3] it was 36.5%; in [4], 17.7%; in [5] it was 32.4%; in assay [6], 23.1%. The figures for the growth in [7], in assay [8] and in [9] were 26.7%, 54.8% and 5.05% (active), respectively.

`C/C(=N\N=C\c1ccc(Cl)c([N+](=O)[O-])c1)c1ccc2c(c1)Nc1ccccc1S2`: the growth in assay [1] is 28.1%; in assay [2], 38.6%; in assay [3], -3.5% (active); in assay [4], 32.4%; in assay [5] it was 47.3%; in [6], 42.7%. Further, the results for the growth in [7], in assay [8] and in assay [9] were 12.8%, 51.2% and 62.6%, respectively.

As to `O=c1c2ccccc2nc(COc2ccccc2)n1/N=C/c1ccc(F)cc1`, the growth in assay [1] was 91.4%; in assay [2] it was 69.8%; in assay [3] it was 115%; in assay [4], 88%; in [5], 99.7%; in assay [6] it was 89.4%. Further, the results for the growth in [7], in assay [8] and in assay [9] were 89.6%, 99.8% and 98.8%, respectively.

As to `O=C(CNc1nc(-c2ccccc2)cs1)Nc1ccc(Cl)cc1[N+](=O)[O-]`, the growth was 10.1% in assay [1]; 4.23% (active) in assay [2]; -70.5% (active) in [3]; -66.7% (active) in assay [4]; -58.4% (active) in [5]; -49.7% (active) in [6]. Also, the results for the growth in [7], in assay [8] and in assay [9] were -86.8% (active), -17.2% (active) and -13.1% (active), respectively.

Regarding `O=C(CNc1nc(-c2ccccc2)cs1)Nc1cccc([N+](=O)[O-])c1`, the growth is -98.6% (active) in assay [1]; 8.88% (active) in assay [2]; -90.5% (active) in assay [3]; -88.7% (active) in assay [4]; -57.7% (active) in [5]; -94.2% (active) in assay [6]. For the same compound, the growth in assay [7] was -100% (active); in [8] it was -71.5% (active); in assay [9] it was -87.6% (active).

For `CCOC(=O)CNC(=O)CN(Cc1ccccc1)C(=O)[C@@]1(C)CCC[C@]2(C)[C@H]3C[C@H]4C(C(C)C)=C[C@]3(CC[C@H]21)[C@@H]1C(=O)OC(=O)[C@@H]14`, the growth in assay [1] is 92.8%; in assay [2] it was 24.9%; in assay [3], 101%; in assay [4], 88.1%; in assay [5] it was 92.7%; in assay [6], 48.6%. Further, the results for the growth in assay [7], in assay [8] and in assay [9] were 91.8%, 89.5% and 73.3%, respectively.

`O=c1c2ccccc2nc(COc2ccccc2)n1/N=C/c1ccc(N2CCOCC2)cc1`: the growth in assay [1] is 77.5%; in assay [2] it was 103%; in [3] it was 56.8%; in [4], 26%; in assay [5], 26.4%; in assay [6] it was 69.8%. Also, the growth was 34.1% in assay [7], 95.7% in [8] and 93.9% in assay [9].

Take `COc1cc(/C=C/C(=O)c2ccc(NC(=O)CSc3nnc(-c4c[nH]c5ccccc45)n3-c3ccccc3)cc2)cc(OC)c1OC`: the growth in assay [1] was 79.6%; in assay [2], 28.6%; in [3] it was 95.2%; in [4], 64.2%; in assay [5], 85.4%; in assay [6], 74.3%. The growth in assay [7] was 60.8%; in assay [8], 106%; in assay [9], 81.1%.

Consider `Cc1ccc(-c2cc(C(=O)N=Nc3c(O)[nH]c4ccccc34)c3ccccc3n2)cc1`, for which the growth in assay [1] is 3.29% (active); in assay [2], 13.8%; in assay [3] it was 36.5%; in [4], 2.78% (active); in assay [5] it was 36.4%; in assay [6], 94.3%. For the same compound, the growth is -66.2% (active) in assay [7], 81% in assay [8] and 70.5% in assay [9].

As for `COc1ccc(NC(=O)Cn2c(/C=C/c3ccc(N(C)C)cc3)nc3ccccc3c2=O)cc1`, the growth in assay [1] was 6.75% (active); in [2] it was 58.8%; in [3], 7.28% (active); in [4], 18.8%; in [5] it was 73%; in [6], 49.5%. The values for the growth in assay [7], in [8] and in assay [9] were -60.2% (active), 67.7% and 81%, respectively.

On to `COc1cc2c3c(n(CCCNC(C)C)c(=O)c2cc1OC)-c1nc2c(cc1C3=O)OCO2`, for which the growth in assay [1] was 8.46% (active); in assay [2], 2.95% (active); in assay [3], -92.3% (active); in assay [4], -90.5% (active); in assay [5], -72.5% (active); in assay [6], 11.7%. Moreover, the results for the growth in assay [7], in assay [8] and in assay [9] were -6.71% (active), -30.4% (active) and -48.8% (active), respectively.

Turning to `COc1ccc(C(=O)CSc2nnc(-c3c[nH]c4ccccc34)n2-c2ccccc2)cc1`, the growth in assay [1] was 68.9%; in assay [2] it was 58.2%; in assay [3], -16.2% (active); in assay [4], 32.5%; in [5], 41%; in assay [6], 36.2%. In addition, the growth was 28.5% in [7], 59.5% in [8] and 75.7% in assay [9].

For the compound `COc1cc(/C=C/C(=O)c2ccc(C(F)(F)F)cc2)ccc1Oc1nc(Nc2ccc(F)cc2)nc(N(C)C)n1`, the growth in assay [1] was 82.9%; in assay [2], 48.2%; in [3], 87.7%; in assay [4], 85.6%; in assay [5], 65.5%; in [6], 64.1%. Moreover, the growth was 93.8% in assay [7], 75.1% in [8] and 72.8% in assay [9].

`Cc1ccc(/C=C/C(=O)c2ccc(S(=O)(=O)NCCNc3nc(Nc4ccc(F)cc4)nc(N(C)C)n3)cc2)cc1`: the growth in assay [1] was 30%; in assay [2] it was 12.2%; in assay [3] it was 69.1%; in assay [4] it was 38.6%; in assay [5] it was 34.6%; in assay [6], 37.7%. In addition, the results for the growth in assay [7], in [8] and in [9] were 41.6%, 61.2% and 14.6%, respectively.

On to `C/C(=N\N=C\c1ccc(N(C)C)cc1)c1ccc2c(c1)Nc1ccccc1S2`, for which the growth in [1] was 62%; in assay [2], 28.2%; in [3], 49.9%; in [4], 52%; in assay [5] it was 62.8%; in [6], 24.6%. The growth was 52.8% in [7], 64.9% in [8] and 67.7% in [9].

For the compound `O=C(Nc1ccc(Cl)c(C(F)(F)F)c1)c1cncc(C#Cc2cnc3ccc(N4CCOCC4)nn23)c1`, the growth in assay [1] was 20.6%; in [2], 13.3%; in [3] it was -39.8% (active); in assay [4], -44.6% (active); in [5] it was 7.89% (active); in [6], 5.28% (active). Besides, the growth was -42% (active) in [7], 6.55% (active) in assay [8] and 11.3% in [9].

Regarding `O=C(CNc1nc(-c2ccccc2)cs1)Nc1ccc([N+](=O)[O-])cc1Cl`, the growth in assay [1] is 54.8%; in assay [2] it was 12.2%; in [3], 24%; in assay [4], 10.8%; in [5], 29.6%; in assay [6], 34.2%. Besides, the growth is 2.17% (active) in [7], 58.5% in [8] and 34.4% in [9].

Take `Nc1nc(Nc2ccc(Cl)cc2)n(Cc2cccc(Br)c2)n1`: the growth was 12.1% in assay [1]; 7.99% (active) in assay [2]; -53.2% (active) in assay [3]; -68.7% (active) in [4]; -27.4% (active) in [5]; -63.2% (active) in assay [6]. The values for the growth in [7], in assay [8] and in assay [9] were -86.6% (active), -15.6% (active) and -48.8% (active), respectively.

Take `COc1cccc2nc(Nc3cccc(NC(=O)c4ccc(CN5CCCN(C)CC5)c(C(F)(F)F)c4)c3)ccc12`: the growth was -83.4% (active) in assay [1]; 5.93% (active) in assay [2]; -96.3% (active) in assay [3]; -99.1% (active) in assay [4]; -50.3% (active) in assay [5]; -97.7% (active) in [6]. The results for the growth in [7], in assay [8] and in assay [9] were -100% (active), -86% (active) and -90.5% (active), respectively.

Turning to `Cn1cc(/C=N/Nc2cccc(Cl)n2)c2ccccc21`, the growth in assay [1] was 72.5%; in [2] it was 20.2%; in assay [3], 70.7%; in assay [4], 51.6%; in assay [5] it was 56%; in [6], 73.5%. Besides, the growth in assay [7] is 64.6%; in assay [8] it was 88.8%; in [9] it was 55.4%.

In the case of `OCCNc1oc(-c2ccccc2)nc1[P+](c1ccccc1)(c1ccccc1)c1ccccc1`, the growth in [1] is 16.6%; in [2], 11.2%; in [3] it was -26.1% (active); in [4] it was -5.38% (active); in assay [5], 5.6% (active); in assay [6], 20.7%. Also, the growth in [7] was 16.7%; in [8], -9.09% (active); in [9] it was 11%.

`COc1ccc(/C=N/N=C(\C)c2ccc3c(c2)Nc2ccccc2S3)cc1O`: the growth is 62.7% in [1]; 25.7% in [2]; 55.1% in assay [3]; 65.3% in assay [4]; 57.2% in [5]; 45.1% in [6]. For the same compound, the growth in [7] was 67.2%; in [8], 27.6%; in [9], 49.3%.

Regarding `COc1ccc(-c2cc(C(=O)N=Nc3c(O)[nH]c4ccc(Br)cc34)c3ccccc3n2)cc1`, the growth was 19.9% in assay [1]; 10.2% in [2]; 45.9% in assay [3]; -68.2% (active) in [4]; 64.4% in assay [5]; 35.3% in [6]. Moreover, the growth in [7] was 31.7%; in assay [8] it was 102%; in assay [9], 42.6%.

For the compound `COc1nccnc1NS(=O)(=O)c1ccc(NC2=C(Cl)C(=O)c3nc(C)ccc3C2=O)cc1`, the growth was 107% in [1]; 96.3% in assay [2]; 100% in assay [3]; 91.1% in [4]; 92.9% in assay [5]; 97.5% in [6]. Moreover, the results for the growth in assay [7], in assay [8] and in [9] were 94%, 101% and 112%, respectively.
